Shown is part of a subset that was picked to be rich in hits.
CBX7 AlphaScr: CBX7 chromodomain binding inhibitors, primary screen, biochemical, AlphaScreen; AlphaScreen His6-CBX7 / biotin-H3K27me3 peptide binding; hits give low values; normalised signal (fraction of DMSO) (test concentration not listed); 1.1% of 66,000 active; in the data active means normalised signal below about 0.5
Target sequence (O95931 whole entry, looked up): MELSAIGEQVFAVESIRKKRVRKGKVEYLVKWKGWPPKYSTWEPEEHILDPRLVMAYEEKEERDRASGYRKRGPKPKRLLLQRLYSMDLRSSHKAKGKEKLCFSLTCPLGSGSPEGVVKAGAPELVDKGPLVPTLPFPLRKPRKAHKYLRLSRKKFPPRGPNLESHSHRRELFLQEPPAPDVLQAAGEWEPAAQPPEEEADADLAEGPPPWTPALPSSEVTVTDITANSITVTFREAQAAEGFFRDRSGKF
Large screens that a line does not name were inactive; ! = repeats disagree.

Cc1cccc(N2CCN(C(=O)c3cnn(-c4ccccc4)c3-n3cccc3)CC2C)c1 (stereo not given)	none
Cc1ccn2c(NC(=O)c3ccc(C)c(C)c3)c(-c3cccs3)nc2c1	none
COCc1nnc(NC(=O)c2ccc(S(=O)(=O)N3CCOCC3)cc2)o1	none
CCC(=O)Nc1nc(-c2ccc3c(c2)OCO3)nc2c1c(=O)oc1ccccc12	none
COc1ccc(Nc2ncc(C(=O)Nc3cnc4ccccc4c3)c3ccccc23)cc1	none
Cc1nc(N2CCOCC2)c2c(C)c(C(=O)NC3CCCCCC3)sc2n1	none
Cc1ccc(Nc2c(-c3ccccn3)nc3cccc(C)n23)cc1	CBX7 AlphaScr 0.00144
CCCCCC1CCC(c2ccc(-c3nc(-c4ccncc4)no3)cc2)CC1 (stereo not given)	none
Cc1ccccc1NC(=O)Cc1cn(C)c2ccccc12	none
CC(C)c1ccc(CNc2ccc3c(c2)ncn3C(C)(C)C)cc1	CBX7 AlphaScr 0.29
Cc1cc(C)cc(-c2nc(-c3ccccn3)no2)c1	none
CC(C)Cc1ccc(-c2csc(Nc3ccc(F)cc3)n2)cc1	none
CCC(=O)N1CCc2cc(S(=O)(=O)NCCC(=O)Nc3ccc(N(CC)CC)cc3C)ccc21	none
Cc1cccc(N2CCN(C(=O)c3cnn4c(C)c(Cc5cccc(Cl)c5)c(C)nc34)CC2)c1C	none
CCOc1ccc(NC(=O)C2CCCN(S(=O)(=O)c3c(C)noc3C)C2)cc1 (stereo not given)	none
Cc1ccc2nc(-c3ccccn3)c(Nc3ccc(F)cc3)n2c1	CBX7 AlphaScr 0.21
C=C(C)Cn1c(C2CC(=O)N(c3cccc(C)c3C)C2)nc2ccccc21 (stereo not given)	none
Cc1ccc2[nH]c(C)c(CCNS(=O)(=O)c3ccc(F)cc3)c2c1	CBX7 AlphaScr 0.45
Cc1cccc(-n2c(-c3ccccc3F)nc3c(cnn3-c3ccccc3)c2=O)c1	CBX7 AlphaScr 0.49
COc1ccc(S(=O)(=O)CCc2nnc(NC(C)=O)s2)cc1	none
Cc1cc2ncn(C(C)c3ccccc3)c2cc1C (stereo not given)	none
COc1ccc(OC)c(C2=NOC(C(=O)NCCc3ccc(OC)c(OC)c3)C2)c1 (stereo not given)	none
CCc1nnc(NC(=O)c2ccc(S(=O)(=O)N(C)C3CCCCC3)cc2)o1	CBX7 AlphaScr 0.065
CCc1ccc2c(c1)c(=O)c(S(=O)(=O)c1ccccc1)cn2CC(=O)Nc1ccc(OC)cc1	none
COC(=O)c1ccccc1NC(=O)c1cn(CC(C)C)c(=O)c2cc(OC)c(OC)cc12	none
COc1ccc(OC)c(NCC(O)Cn2c3ccccc3c3ccccc32)c1 (stereo not given)	CBX7 AlphaScr 0.302
Cc1ccc(OCc2nc(C#N)c(N3CCC(C(N)=O)CC3)o2)cc1	none
Clc1ccc2nc(-c3ccccn3)c(Nc3ccc4c(c3)OCO4)n2c1	none
CC1CCCN(S(=O)(=O)c2ccc(C(=O)Nc3nnc(-c4ccccc4Cl)o3)cc2)C1 (stereo not given)	CBX7 AlphaScr 0.01
CCOC(=O)c1cnc2c(OC)cccc2c1NCCCOC	none
COc1ccc(-n2cnc3cc(Nc4nnc(C)c5ccccc45)ccc32)cc1	none
Cc1ccccc1Oc1cc([N+](=O)[O-])cc2c1C(=O)Nc1cc(Cl)ccc1O2	CBX7 AlphaScr 0.084
COc1ccc(NC(=O)c2cccc(NC3=NC4CS(=O)(=O)CC4S3)c2)cc1 (stereo not given)	none
O=C(NCCCn1ccnc1)c1cc(-c2ccco2)on1	CBX7 AlphaScr 0.42
COc1cccc(C(=O)Nc2cccc(-c3nc4ncccc4o3)c2)c1	none
CN(C1CCCCC1)S(=O)(=O)c1ccc(C(=O)Nc2ccc(-c3nc4ccccc4[nH]3)cc2)cc1	none
COc1cc(OC)cc(-c2nnc(NC(=O)c3ccc(S(=O)(=O)N4CCOCC4)cc3)o2)c1	none
Cc1ccc(Nc2c(-c3ccccn3)nc3ccc(Cl)cn23)cc1	none
O=C(Nc1ncc(Cc2ccccc2Cl)s1)c1cccc2ccccc12	none
Cc1ccc(C(=O)NCCc2cc3ccc(C)cc3[nH]c2=O)cc1	none
Cc1ccccc1-c1nc(CN2CCC(C(=O)NCCc3ccc(Cl)cc3)CC2)c(C)o1	none
Nc1ccc(-c2ccc(-c3cnc4ccccc4n3)cc2)cc1	CBX7 AlphaScr 0.15
c1ccc(-c2nnc3ccc(NCCCN4CCOCC4)nn23)cc1	none
Cc1ccc(C)c(-c2[nH]c(-c3cccc(O)c3)nc2-c2ccccc2)c1	none
CCc1noc(C)c1C(=O)Nc1nnc(-c2ccc(OC)cc2)s1	none
CCC1=Nc2cc(C(=O)NCCCOC)ccc2Sc2ccc(Br)cc21	none
Cc1ccc(S(=O)(=O)c2nc(-c3ccccc3C)oc2N2CCCCCC2)cc1	none
CC(CCc1ccccc1)NC(=O)c1ccc(Cn2c(=O)[nH]c3ccccc3c2=O)cc1 (stereo not given)	none
COc1ccc(Oc2cc([N+](=O)[O-])cc3c2C(=O)Nc2cc(Cl)ccc2O3)cc1	CBX7 AlphaScr 0.42
Cc1ccc(NC(=O)C(=O)NCCCn2ccnc2)cc1Cl	none
COc1ccc(OC)c(NC(=O)c2c(NCc3cccs3)sc3c2CCCCC3)c1	CBX7 AlphaScr 0.427
CCCC1CCC(c2nc(-c3ccc(OC(F)F)cc3)no2)CC1 (stereo not given)	none
CCOc1ccc(Nc2cc(C(=O)NCc3ccc(F)cc3)c3ccccc3n2)cc1	none
COC(=O)c1c[nH]n2c(NC3CCCC3)c(-c3ccc(C)cc3)nc12	none
CCOc1cc2c(cc1OCC)C(c1cccc(O)c1)NCC2 (stereo not given)	none
COc1ccc(-c2noc(CCC(=O)NCCN3CCN(c4ccccc4F)CC3)n2)cc1	none
COc1ccccc1N1CCN(c2nnc(C)c3ccccc23)CC1	none
CCC1=Nc2cc(C(=O)NC3CCC(C)CC3)ccc2Sc2ccc(Br)cc21 (stereo not given)	none
Oc1ccc(Nc2nc(-c3ccccc3Cl)nc3ccccc23)cc1	none
COC(=O)c1c[nH]n2c(=O)c(Cc3cccc(Cl)c3)c(C)nc12	none
CCC(=O)N1CCc2cc(S(=O)(=O)Nc3c(C)cc(C)cc3C)ccc21	none
CC(C)(c1ccccc1)c1ccc(OCCN2CCOCC2)cc1	CBX7 AlphaScr 0.3
Cc1ccc(S(=O)(=O)Nc2ccccc2CNc2cccc3cccnc23)cc1	none
Cc1cc(=O)n2nc(N3CCCC(C(=O)N4CCc5ccccc54)C3)sc2n1 (stereo not given)	none
COc1ccc(C(=O)Nc2c3c(nn2-c2ccc(Cl)cc2)CSC3)cc1OC	none
CCOC(=O)c1cnc2ccc(C)cc2c1Nc1ccc(N(C)C)cc1	CBX7 AlphaScr 0.38
COc1cc2c(c(OC)c1)C(c1ccc(Br)cc1)CC(=O)N2 (stereo not given)	none
O=C(c1cc(-c2ccncc2)nc2ccccc12)N1CCN(c2ccccn2)CC1	none
COc1cccc(NC(=O)c2sc3ncnc(N4CCOCC4)c3c2C)c1	none
Cc1ccc2c(c1)C(c1ccc(F)cc1)N(C(=O)CCC1CCCCC1)CC(=O)N2 (stereo not given)	none
Cc1sc2nc(Cc3ccccc3)nc(Nc3ccccc3F)c2c1C	none
COc1ccccc1-n1cnc2cc(NCc3ccc(Cl)cc3)ccc21	none
Cc1ccc(Nc2c(-c3c(F)cccc3Cl)nc3cccc(C)n23)cc1	none
CCOC(=O)N1CCN(c2c(NCc3cccc(OC)c3)c(=O)c2=O)CC1	none
O=C(Nc1cccc(C(F)(F)F)c1)c1csc2c1CCCCC2	none
COc1ccc(C(=O)c2oc3ccccc3c2NC(=O)COc2ccccc2C)cc1	none
O=C(CSc1nnc(Cc2cc(=O)[nH]c(=O)[nH]2)n1-c1ccc(F)cc1)Nc1ccc(Cl)cc1	none

Source: PubChem BioAssay (Bradner/Qi Labs at DFCI)
